# SARS PLP yeast: inhibitors of SARS-CoV papain-like protease in yeast | S. cerevisiae expressing SARS-CoV PLpro, growth rescue | Potency, µM (titrated, usually from 32.9 µM), inactives show at the highest dose activity, positive = growth rescue, usual class: activators | 330,000 tested, 0.19% active | AID 485353; calls by dose curve; note: 0% is about no effect; nearly all actives have a fitted effect of over 55% in size
# AmpC detergent: inhibitors of E. coli AmpC beta-lactamase with detergent. P00811. AmpC hydrolysis of nitrocefin, absorbance 480 nm, 0.01% Triton. 370,000 tested, 0.041% active. Potency, µM (titrated, usually from 114 µM), inactives show top-dose activity change, negative = inhibition, actives largely listed as inhibitors;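 note: 0% = no-compound wells and -100% = no-enzyme wells; nearly all actives have a fitted effect of over 25% in size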
# Target sequence (P00811 whole entry, looked up): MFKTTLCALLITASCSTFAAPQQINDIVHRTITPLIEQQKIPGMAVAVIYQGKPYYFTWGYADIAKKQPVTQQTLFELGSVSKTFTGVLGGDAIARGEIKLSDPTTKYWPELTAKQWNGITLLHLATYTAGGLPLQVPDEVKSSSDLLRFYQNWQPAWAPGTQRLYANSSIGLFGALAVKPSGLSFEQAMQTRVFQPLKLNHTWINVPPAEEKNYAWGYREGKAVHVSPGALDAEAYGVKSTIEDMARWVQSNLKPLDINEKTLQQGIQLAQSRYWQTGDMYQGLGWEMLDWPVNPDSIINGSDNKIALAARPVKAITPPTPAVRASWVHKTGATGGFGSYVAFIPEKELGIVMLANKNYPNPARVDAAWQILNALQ
#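 20 mM phosphate pH 7.0 + 0.01% (detergent screen) or 0.0001% Triton X-100; 5.3 nM AmpC reagent; cpd preinc 15 min RT; nitrocefin (800 uM stock) to start; A480 q20 s × 4 min; Activity was normalised to no-enzyme and no-compound control wells.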
# Pf growth 96h: P. falciparum growth inhibition at 96 hours. 320,000 tested, 6.9% active. Potency, µM (highest dose often 28.7 µM), for the others: at the highest dose activity change, negative = inhibition, most hits filed as inhibitors. P. falciparum luciferase reporter growth, 96 h; note: % is set by controls: 0 for no effect and ±100 for the full control effect
#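 Two parasite generations (96 h, 37 C, 5% CO2) of compound exposure in infected erythrocytes (0.05% parasitemia, 2% hematocrit). Luciferase-reporter P. falciparum; decreased luminescence indicates inhibited growth, aimed at apicoplast-acting delayed death.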
# Pf growth 48h: inhibits P. falciparum growth in the first generation, 48 h. P. falciparum luciferase growth in erythrocytes, 48 h. Potency, µM (highest dose often 28.7 µM), for the others: at the top dose activity change, negative = inhibition, usual class: inhibitors. 310,000 tested, 5.9% active; note: % is set by controls: 0 for no effect and ±100 for the full control effect
#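 A one-generation exposure of luciferase-tagged malaria parasites in RPMI 1640/Albumax erythrocyte culture, 37 C and 5% CO2. Inhibition is inferred from decreased luminescence after adding detection reagent.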
# Sm TGR block: inhibitors of Schistosoma mansoni thioredoxin glutathione reductase. purified TGR, DTNB reduction, TNB absorbance 405 nm. Potency, µM (highest dose often 114 µM), for inactives: top-dose activity change, negative = inhibition, hits mostly inhibitors. 360,000 tested, 3% active; note: % is set by controls: 0 for no effect and ±100 for the full control effect; nearly all actives have a fitted effect of over 60% in size
#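 TGR 20 nM + NADPH 100 uM (dispensed conc.), cpd preinc 15 min RT; start with NADPH (500 uM addition) then DTNB (15 mM addition). Kinetic TNB absorbance, 405 nm filter. Four-parameter Hill fit across titration.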
# AmpC no deterg: blocks E. coli AmpC beta-lactamase in detergent-free assay. AID 485341. 330,000 tested, 0.52% active. Potency, µM (doses to about 57.1 µM), for inactives: at the top dose activity change, negative = inhibition, actives largely listed as inhibitors. P00811. AmpC nitrocefin hydrolysis, absorbance 480 nm, 0.0001% Triton;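 note: plate controls were no compound for no effect and no enzyme for full effect; nearly all actives have a fitted effect of over 20% in size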
#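 AmpC (5.3 nM in the dispensed reagent) in 20 mM phosphate pH 7.0 with 0.01% (detergent screen) or 0.0001% Triton X-100 was preincubated with compounds for 15 min at room temperature. Nitrocefin was then added from an 800 uM solution, and hydrolysis was followed at 480 nm.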
# Active calls of the source: *; ? = inconclusive; / = not tested or not shown; [ ] = dose if it differs, or a comment. Sampled rows, rich in hits. Any-hit rate of the full collection: about 12%. Unless noted, calls come from the whole dose curve; as a rule, active = well fitted curve in the direction sought with a large enough effect; inconclusive = small, poorly fitted or top-dose-only effect, or another doubt; inactive = no such curve, though single readings can be large; an effect the other way counts as inactive or inconclusive. Potency is the fitted concentration of half-maximal effect.
SMILES,SARS PLP yeast,AmpC detergent,Pf growth 96h,Pf growth 48h,Sm TGR block,AmpC no deterg
CN(CC(=O)Nc1cccc(F)c1)C(=O)c1cn(-c2ccccc2)nc1-c1ccc(Cl)cc1,-17%,10%,?,15µM*,6%,-20%
O=C(COc1ccc(S(=O)(=O)N2CCCC2)cc1Cl)NCc1cccnc1,5%,-2%,?,-14%,4%,101%
COC(=O)C1=C(c2cccc(OCc3ccccc3)c2)C[C@@H]2CC[C@H]1N2C(=O)NCCOc1ccc(OC)cc1,9%,9%,?,7.4µM*,6%,18%
COC(=O)C1=CN(Cc2ccc(C)cc2)C=C(C(=O)OC)C1c1cc(OC)c(OC)c(OC)c1,1%,?,?,1.5µM*,2%,157%
CNC(C)Cc1ccccc1Sc1ccc(O)cc1 (configuration not stated),5%,?,?,?,1%,-18%
c1ccc(CCn2nnnc2C(c2cccnc2)N2CCN(c3ccccc3)CC2)cc1 (configuration not stated),-30%,-6%,4%,?,2%,51%
CC(=O)Nc1ccc(C(=O)NCCCOC(C)C)cc1,1%,3%,57%,-1%,-14%,-27%
CN1C(=O)C2(c3ccccc31)C1CCCC=C1C(C#N)=C(N)C2(C#N)C#N (configuration not stated),6%,?,-17%,-19%,20µM*,-51%
Cc1ccc(/C(O)=C2/C(=O)C(=O)N(CCN3CCOCC3)C2c2ccccn2)cc1 (configuration not stated),-6%,3%,73%,31%,25µM*,-2%
CN(C)c1ccc(NC(=O)c2cn(-c3ccccc3)nc2-c2cccs2)cc1,-14%,-19%,-19%,/,-16%,-30%
CCOc1ccc(NC(=O)CSc2nnc(CNC(=O)C34CC5CC(CC(C5)C3)C4)n2CC)cc1,/,-3%,/,/,-13%,/
Cc1ccc(CNC(=O)c2cc(C3CC3)nc3c2cnn3C(C)C)cc1,-5%,-2%,?,13µM*,-12%,-24%
COC(=O)c1ccc(CSc2ccc3nnc(-c4ccc(F)cc4)n3n2)o1,1%,-1%,?,?,-22%,-21%
COC(=O)C1=C(c2ccc(F)cc2OCc2ccccc2)C[C@@H]2CC[C@H]1N2C(=O)NCCOc1ccccc1,0%,-1%,?,5.9µM*,2%,-2%
CC(C)c1ccc(NC(=O)COc2ccc(S(=O)(=O)N3CCOCC3)cc2)cc1,20%,1%,/,?,6%,19%
CN1CC2=Cc3ccccc3OC23Oc2ccccc2C=C3C1,1%,-18%,12µM*,9.3µM*,-16%,1%
CCCc1nnc(NC(=O)c2nc(S(=O)(=O)Cc3ccc(C)cc3)ncc2Cl)s1,1%,20%,?,11%,25µM*,20%
COc1ccc(OC)c(C2C3=C(N=C4SCC(=O)N42)c2ccccc2CC3)c1 (configuration not stated),11%,-4%,?,?,?,5%
Cc1cc(/C=C(\C#N)c2nc3ccccc3[nH]2)c(C)n1C,-12%,-14%,-99%,-22%,-3%,-16%
O=C(CS(=O)(=O)Cc1ccccc1)Nc1ccc(Cl)cn1,-19%,-14%,16%,2%,-25%,-28%
COCCSc1nnc(NC(=O)COc2ccc3c(c2)OCO3)s1,7%,3%,39%,8%,0%,-9%
CSc1ccc(-c2nc3cccc(C)n3c2Nc2ccc3c(c2)OCO3)cc1,/,1%,/,/,5%,/
CS(=O)(=O)NCCNC(=O)c1cc(OCC(F)(F)F)ccc1OCC(F)(F)F,-8%,-13%,6%,39%,17%,-7%
Cc1nc2ccccc2c(=O)n1-c1ccc([N+](=O)[O-])cc1,2%,4%,15µM*,-7%,?,-6%
COc1cc2ccccc2cc1C(=O)Nc1sc2c(c1C(N)=O)CCN(C(C)C)C2,-1%,1%,5.9µM*,8.3µM*,-1%,157%
SMILES,SARS PLP yeast,AmpC detergent,Pf growth 96h,Pf growth 48h,Sm TGR block,AmpC no deterg
COC(=O)C1=C(c2ccc(F)cc2OCc2ccccc2)C[C@@H]2CC[C@H]1N2C(=O)NCCN1CCOCC1,2%,-9%,?,12µM*,-10%,189%
O=C1NC(=O)N(c2cccc(Cl)c2)C(=O)/C1=C\c1ccc(Sc2nc3ccccc3[nH]2)o1,9%,-11%,20%,5%,7.1µM*,22µM*
O=C(COC(=O)c1ncc(Cl)c(Cl)c1Cl)Nc1ccc(Cl)cn1,1%,-10%,10%,6%,40µM*,-34%
O=C(CC1C(=O)NCCN1Cc1ccc(F)cc1)NCCCn1cccn1 (configuration not stated),0%,0%,4%,12%,-22%[57.1 µM],-6%
Cc1ccc(S(=O)(=O)Nc2cccc(C(=O)NCc3ccc(S(N)(=O)=O)cc3)c2)cc1,1%,-4%,-2%,3%,5%,-56%
COc1ccc(OCC(=O)Nc2ccccc2N2CCN(C)CC2)cc1,-4%,-5%,-3%,-11%,-20%,5%
O=[N+]([O-])c1cc([N+](=O)[O-])c2cccnc2c1Oc1ccccc1O,20%,-6%,?,-8%,0.28µM*,-15%
COc1ccc(CNCCC(c2ccc(F)cc2)c2ccc(OC)cc2)cc1 (configuration not stated),27%,?,?,?,-8%,7%
COc1ccc(S(=O)(=O)N2CCOCC2)cc1NC(=O)CN(C)Cc1c(F)cccc1Cl,-1%,-4%,?,7.4µM*,-1%,180%
CC1(C)CC(=O)C(C2C3=C(CC(C)(C)CC3=O)Oc3ccccc32)=C(O)C1 (configuration not stated),1%,-7%,/,/,7.9µM*,-7%
C#CCOCCOCCOCCNc1nc(N2CCN(C(=O)CCCCCCCCCCNC(=O)[C@@H](CCSC)n3cc(CCO)nn3)CC2)nc(N2CCN(C(=O)CCCCCCCCCCNC(=O)[C@H](CO)n3cc(CCCCCN)nn3)CC2)n1,-2%,-4%,?,1µM*,-17%,226%
CCCCN(C)C(=O)CN1C(=O)CCn2nc(-c3cn(C)c4ccccc34)cc21,/,-2%,/,/,-3%,/
Cc1ccc(S(=O)(=O)N2CCC(C(=O)N[C@@H](Cc3ccccc3)C(=O)O)CC2)cc1,3%,-6%,-17%,13%,79µM*,-12%
COc1ccc(CNC(=O)CSc2nc3cccnc3s2)cc1,0%,-6%,72%,87%,0%,-20%

# Assay outcomes deposited in PubChem by National Center for Advancing Translational Sciences (NCATS).
